STK33 inh – STK33 kinase inhibitors, primary screen, biochemical, luminescence, ADP-Glo, MBP substrate. inhibition, % at 12.5 µM. 27,000 tested, 0.44% active. AID 2322, 2010; in the data active = inhibition above about 20%; inconclusive = no clear call, values can overlap the other calls
Target sequence (Q9BYT3 whole entry, looked up): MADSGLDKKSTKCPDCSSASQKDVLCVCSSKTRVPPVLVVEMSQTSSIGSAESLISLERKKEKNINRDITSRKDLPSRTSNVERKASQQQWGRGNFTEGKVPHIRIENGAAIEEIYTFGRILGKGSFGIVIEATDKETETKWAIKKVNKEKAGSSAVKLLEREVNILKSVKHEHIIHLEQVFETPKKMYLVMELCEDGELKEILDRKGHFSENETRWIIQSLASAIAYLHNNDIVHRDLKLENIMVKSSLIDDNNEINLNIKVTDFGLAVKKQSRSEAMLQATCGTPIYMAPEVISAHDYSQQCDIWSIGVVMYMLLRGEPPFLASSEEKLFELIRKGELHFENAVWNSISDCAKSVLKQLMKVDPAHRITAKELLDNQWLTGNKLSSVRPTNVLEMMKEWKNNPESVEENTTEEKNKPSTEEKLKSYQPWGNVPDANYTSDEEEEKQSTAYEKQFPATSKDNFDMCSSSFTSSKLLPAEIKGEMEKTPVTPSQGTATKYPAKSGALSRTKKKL
PD-1 reverse act – activators reversing PD-1 mediated T-cell inhibition, primary screen, luminescence, primary human CD4 T cells, PD-L1 beads; CellTiter-Glo 96 h; activation, % (no concentration beside the values); 29,000 tested, under 10 active; AID 2316, 2010; call rule not given here;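 note: 0% = median vehicle wells and 100% = positive control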
NOMO-1 viab – NOMO-1 AML cell viability reduction, primary screen, STK33 inhibitor project, CellTiter-Glo luminescence | 37,000 tested, 7.5% active | inhibition, % (concentration not given with the values) | NOMO-1 AML viability, 72 h; in the data active = inhibition above about 80%; inconclusive = no clear call, values can overlap the other calls
Numbers without * were called inactive; u = inconclusive; x = not tested or not shown. The sample as a whole holds a higher share of hits than the screen did.

SMILES	STK33 inh	PD-1 reverse act	NOMO-1 viab
Cc1ccccc1OCCn1c(C(O)c2ccccc2)nc2ccccc21 (stereo not drawn)	3	x	15
C[C@@H]1CN([C@H](C)CO)C(=O)c2cccc(NC(=O)Nc3ccc(C(F)(F)F)cc3)c2O[C@@H]1CN(C)S(=O)(=O)c1cccs1	x	x	101*
COc1cc(NC(=O)COc2ccc(C(C)C)cc2)ccc1-c1cc2ccccc2oc1=O	1	0	32
O=c1c(N2CCOCC2)nnc2sc3ccccc3n12	x	0	8
O=C(CSc1ncnc2sc(-c3ccccc3)cc12)Nc1ccccc1Cl	5	-5	u
CCOc1c(OC)cccc1C1C(C(=O)Nc2ccccc2OC)=C(C)Nc2ncnn21 (stereo not drawn)	-1	x	15
CC(C)CNP(=O)(OC1CC(C)CCC1C(C)C)c1ccccc1 (stereo not drawn)	x	0	31
C[C@@H]1CN([C@H](C)CO)C(=O)c2cccc(NC(=O)CCCCCC(=O)Nc3ccccc3N)c2O[C@@H]1CN(C)CC1CC1	x	2	46
COC(=O)c1ccc(NC(=O)CN(c2ccccc2Br)S(C)(=O)=O)cc1	-6	1	15
COC(=O)C1=CN(c2cccc(C(F)(F)F)c2)C=C(C(=O)OC)C1c1ccsc1	x	-1	18
CCOC(=O)c1cnc(S/C=C/C(=O)c2ccc(C)cc2)nc1N	2	-48	120*
N#CSCC(=O)C12CC3CC(CC(C3)C1)C2	x	-7	113*
COC(=O)C1=C(C)NC2=C(C(=O)c3ccccc32)C1c1ccc(OCc2cccc([N+](=O)[O-])c2)c(Br)c1 (stereo not drawn)	1	x	x
Nc1nc(-c2ccco2)nn1C(=O)c1ccco1	13	x	-7
COc1ccc(NC(=O)CNC(=O)c2ccc(C(C)(C)C)cc2)cc1	-4	-1	18
CC(=O)Nc1nonc1-c1nc2ccccc2n1Cc1ccc(Cl)cc1Cl	-2	-1	u
COc1ccc(S(=O)(=O)N(C)CC(=O)NC2CCCCC2)cc1C	1	-1	12
O=C(O)c1cc(=O)[nH]c2c(C(F)(F)F)cccc12	x	0	17
O=C(Nc1cc(C(F)(F)F)cc(C(F)(F)F)c1)C(=S)N1CCCCC1	x	2	34
Cc1ccc(C23CC4CC(CC(C(=O)NC5=NCCS5)(C4)C2)C3)cc1	x	-1	11
CC(=O)O[C@H]1C[C@@H](OC(C)=O)C(C)(C)C2C[C@@H](OC(C)=O)[C@]3(C)C([C@H](OC(C)=O)C[C@@]4(C)[C@H](c5ccoc5)OC(=O)[C@H]5O[C@]543)[C@]21C (stereo partly drawn)	1	x	40
C/C(CCc1oc2ccccc2c1-c1ccc(C)o1)=N\O	x	-1	108*
Cc1ccc(S(=O)(=O)Nc2ccc3c(c2)C(=O)N([C@H](C)CO)C[C@H](C)[C@H](CN(C)S(=O)(=O)c2ccccc2)OCCCC[C@@H](C)O3)cc1	1	-7	91*
CCc1cccc(OCC(=O)Nc2cccc(-c3nnc(-c4ccccc4)o3)c2)c1	6	3	21
COC(=O)c1cc(NC(=O)CSc2nc(Nc3ccccc3)nc(N3CCOCC3)n2)ccc1Cl	3	-6	117*
SMILES	STK33 inh	PD-1 reverse act	NOMO-1 viab
COc1ccc([Si](C)(C)[C@H]2[C@H](CCn3cc(CCO)nn3)O[C@@]3(C(=O)N(Cc4ccc(N5CCC5=O)cc4)c4ccccc43)[C@@H]2C)cc1	19	x	x
C=CCc1ccc(O[C@@H]2O[C@H](CO[C@@H]3O[C@@H](C)[C@H](O)[C@@H](O)[C@H]3O)[C@@H](O)[C@H](O)[C@H]2O)c(O)c1	3	1	7
NC(=O)COc1ccc(C2NC(=S)NC(c3ccccc3)=C2C(=O)c2ccccc2)cc1 (stereo not drawn)	-3	-1	5
COc1ccc(NC(=O)N(C)C[C@@H]2Oc3c(NC(=O)Nc4ccc(C(F)(F)F)cc4)cccc3C(=O)N([C@@H](C)CO)C[C@H]2C)cc1	x	-3	93*
O=C(Oc1ccc(C=Nc2ccc(F)cc2)cc1)c1cccs1	x	-1	11
C[C@@H]1CN([C@H](C)CO)C(=O)c2cc(NS(=O)(=O)c3ccc(Cl)cc3)ccc2O[C@H]1CN(C)Cc1ccc(C(F)(F)F)cc1	x	-1	123*
Cc1ccc(S(=O)(=O)Nc2ccc3c(c2)C(=O)N([C@@H](C)CO)C[C@@H](C)[C@H](CN(C)Cc2ccc(Cl)c(Cl)c2)O3)cc1	x	1	89*
Cn1c(Cc2cccc3ccccc23)nnc1SCC(=O)c1ccc(Cl)cc1	1	-1	25
C[C@H]1CN([C@@H](C)CO)C(=O)c2cccc(NC(=O)Nc3cccc4ccccc34)c2O[C@H]1CN(C)Cc1ccc(Oc2ccccc2)cc1	x	-3	93*
CCc1ccc(OCC(=O)Nc2ccccc2C#N)cc1	1	0	17
CCC(C)CC(C)/C=C\C1OC2=C(C(=O)OC2(C)O)C(O)C1O (stereo not drawn)	-3	-8	108*
COc1cc(S(=O)(=O)n2nnc3ccccc32)c(OC)cc1Cl	2	-1	30
CC1OC(=O)CC2C(C(=O)O)=CC3CC(C)(C)CC312 (stereo not drawn)	-7	-1	-5
Cc1ccc(NC(=O)COc2ccc(Cl)cc2C)c([N+](=O)[O-])c1	4	2	14
COc1ccc(NC(=O)C(C)N(c2ccc(C)c(C)c2)S(C)(=O)=O)cc1 (stereo not drawn)	-1	5	21
Clc1ccccc1/C=C/C=Nc1ccc(N2CCOCC2)cc1	x	0	122*
Cn1cnc([N+](=O)[O-])c1Sc1ncnc2nc[nH]c12	-1	2	119*
Cc1ccc(S(=O)(=O)Nc2ccc3c(c2)CC(=O)N([C@@H](C)CO)C[C@@H](C)[C@@H](CN(C)Cc2ccc(Oc4ccccc4)cc2)O3)cc1	-1	-3	115*
COC(=O)c1ccc([C@H]2C(C#N)=C(N)C(C#N)(C#N)C3=CCC(C(C)(C)C)C[C@@H]32)cc1 (stereo partly drawn)	x	-7	116*
C[C@@H]1CCCCO[C@@H](CN(C)Cc2ccc(C(F)(F)F)cc2)[C@@H](C)CN([C@H](C)CO)C(=O)c2cc(NS(=O)(=O)c3ccccc3)ccc2O1	-1	-2	u
Cc1cc(C)c(C#N)c(SCC(=O)c2cc3ccccc3oc2=O)n1	3	x	8

Screens as filed in PubChem BioAssay.
